Results as given in PubChem BioAssay (Tox21).
Records with an inconclusive call do not appear. Unmarked numbers belong to inactive results. Activity calls are given as the source filed them. Calls come from the whole dose curve; as a rule, active = well fitted cell-killing curve with a large enough effect in the repeat runs; inconclusive = weak or mixed curves, or effect the other way; inactive = flat fitted curve, though single readings scatter.

assay: qHTS assay to identify small molecule agonists of the estrogen receptor beta (ER-beta) signaling pathway - cell viability counter screen (AID 1259380); conditions: ER-beta-bla HEK293T viability, CellTiter-Glo luminescence, 16 h; series mostly up to 92.4 µM; activity change, negative = cytotoxicity: at the top concentration; note: nearly all actives have a fitted effect of over 30% in size
Excerpt: National Center for Advancing Translational Sciences [NCATS]
NIH Chemical Genomics Center [NCGC]
U.S. Environmental Protection Agency [EPA]
National Institutes of Environmental Health Sciences [NIEHS]
National Toxicology Program [NTP]
U.S. Food and Drug Administration [FDA]
Estrogen receptor (ER), a nuclear hormone receptor, plays an important role in development, metabolic homeostasis and reproduction. Two subtypes of ER, ER-alpha and ER-beta, have similar expression patterns with some uniqueness in both types. Endocrine disrupting chemicals (EDCs) and their interactions with steroid hormone receptors like ER causes disruption of normal endocrine function. To identify the compounds that activate ER signaling, an ER beta-UAS-bla GripTite cell line (Life Technologies, Madison, WI, USA) containing a beta-lactamase reporter gene under the control of an UAS response element was used to screen Tox21 10K compound library. The cytotoxicity of the Tox21 compound library against the ER-beta-bla cell line was tested in parallel by measuring the cell viability using CellTiter-Glo assay in the same wells.
Tox21 Assay Protocol Summary:
ER-beta-UAS-bla HEK293T cells were dispensed at 2,000 cells/5 uL of assay medium containing 2% charcoal stripped FBS per well into black wall/clear-bottom 1536-well plates using a Multidrop Combi (ThermoFisher Scientific, Waltham, MA) dispenser. After the assay plates were incubated at a 37C and 5% CO2 for 6 hr, 23 nL of compounds dissolved in DMSO, positive controls or DMSO only was transferred to the assay plate by a Pintool station (Kalypsys, San Diego, CA). The plates were incubated at 37C and 5% CO2 for 16 hr. Then 1 uL of LiveBLAzerTM B/G FRET substrate was added using a BioRAPTR FRD (Flying Reagent Dispenser, Aurora Discovery, San Diego, CA) and then the plates were incubated at room temperature for 2 hours, and fluorescence intensity was measured by an Envision plate reader (PerkinElmer, Shelton, CT). For cell viability readout that measures cytotoxicity, 4 uL/well of CellTiter-Glo reagent was added into the assay plates using a FRD. After 30 min incubation at room temperature, the luminescence intensity in the plates was measured using a ViewLux (PerkinElmer) plate reader.
% is set by controls: 0 for no effect and ±100 for the full control effect; potency is the fitted concentration of half-maximal effect.

| SMILES | Potency | activity change, negative = cytotoxicity |
| --- | --- | --- |
| O=[N+]([O-])c1cc[n+]([O-])cc1 | 27.3 µM (active) |  |
| CCCCOc1cc(C(=O)OCCN(CC)CC)ccc1N |  | -6.99% [at 42.5 µM] |
| O=C(O)/C=C/c1cnc[nH]1 |  | 1.35% |
| O=C(O)c1cccc(N(Cc2cccnc2)c2ccc(OC(F)F)c(OC(F)F)c2)c1 | 48.6 µM (active) |  |
| FC(F)(F)C(F)(F)C(F)(F)C(F)(F)C(F)(F)C(F)(F)CCI |  | 4.47% [at 42.5 µM] |
| Cc1cc(O)ccc1N | 48.8 µM (active) |  |
| Oc1ccc2c(c1)OCO2 |  | -5.48% |
| CC[C@@H]1C[C@H](N(Cc2cc(C(F)(F)F)cc(C(F)(F)F)c2)C(C)=O)c2cc(C(F)(F)F)ccc2N1C(=O)OC(C)C |  | -8.53% |
| CCCCCCCCC(CO)CCCCCC (stereo not given) |  | 4.95% |
| CC(C)(Oc1ccc(Cl)cc1)C(=O)OCCCOC(=O)C(C)(C)Oc1ccc(Cl)cc1 |  | 1.27% [at 42.5 µM] |
| CC(C)NCC(O)COc1ccc(CC(N)=O)cc1 (stereo not given) |  | 1.43% |
| CCCCCCc1ccc(N)cc1 | 27.3 µM (active) |  |
| Cc1cccc(OCCOc2cccc(C)c2)c1 |  | -1.53% |
| CCCCC(CC)(CO)CO |  | 2.64% |
| CC(C)(C)C(=O)OCOP(=O)(COCCn1cnc2c(N)ncnc21)OCOC(=O)C(C)(C)C | 9.44 µM (active) |  |
| CCCCCCCCN(C)C |  | -1.57% |
| N#CCCNCCC#N |  | 2.14% |
| Cc1ccc2c(ccc3ccccc32)c1 |  | -10.4% |
| c1ccc(OCc2ccc(CCCN3CCOCC3)cc2)cc1 |  | -10.5% [at 42.5 µM] |
| C=C(C)C(=O)OCCOc1ccccc1 |  | 0.363% |

| SMILES | Potency | activity change, negative = cytotoxicity |
| --- | --- | --- |
| O=C(/C=C/c1ccc(O)c(O)c1)O[C@@H]1C[C@](O)(C(=O)O)C[C@@H](O)[C@H]1O |  | 2.85% |
| CCN(CC)CCc1nc(-c2ccccc2)no1 |  | -9.61% [at 42.5 µM] |
| Oc1ccc(C(O)CNCCCCCCNCC(O)c2ccc(O)c(O)c2)cc1O (stereo not given) |  | -1.93% [at 42.5 µM] |
| CNS(=O)(=O)Cc1ccc2[nH]cc(CCN(C)C)c2c1 |  | 6.34% [at 42.5 µM] |
| O=C1Nc2cc(Cl)ccc2Oc2ccccc21 |  | 1.66% [at 42.5 µM] |
| O=C(O)c1cn(C2CC2)c2cc(Cl)c(F)cc2c1=O |  | 5.28% [at 42.5 µM] |
| COc1ccc([C@@H]2Sc3ccccc3N(CCN(C)C)C(=O)[C@@H]2OC(C)=O)cc1 | 15 µM (active) |  |
| CC(=O)OC/C=C/c1ccccc1 |  | 0.386% |
| CC1CCc2cc(F)cc3c(=O)c(C(=O)O)cn1c23 (stereo not given) |  | 11.4% [at 42.5 µM] |
| CCCCCCCCCCCCC(=O)O | 54.6 µM (active) |  |
| Cc1cccc(C(C)(C)C)c1O |  | -3.97% |
| O=C(c1ccc(O)cc1)c1ccc(O)cc1 |  | -0.893% |
| CC(C)(C)c1cc(CCC(=O)OCC(COC(=O)CCc2cc(C(C)(C)C)c(O)c(C(C)(C)C)c2)(COC(=O)CCc2cc(C(C)(C)C)c(O)c(C(C)(C)C)c2)COC(=O)CCc2cc(C(C)(C)C)c(O)c(C(C)(C)C)c2)cc(C(C)(C)C)c1O |  | 2.16% [at 42.5 µM] |
| CC(=O)Nc1ccc(/C=N/NC(N)=S)cc1 |  | -4.98% [at 42.5 µM] |
| CCCCCCCCCCCCCCCBr |  | 2.28% [at 42.5 µM] |
| Cc1ncsc1CCO |  | 10.9% |
| CCCCCCOC(=O)CCC |  | -6.69% |
| CCOc1ccc2[nH]cc(C(=O)NCc3ccccc3)c(=O)c2n1 |  | 0.0133% |
| NCCCN(CCO)CCO |  | -4.85% |
| N#CCc1cccc(C(F)(F)F)c1 |  | 5.85% |
